Unmarked numbers belong to inactive results. Records with an inconclusive call do not appear. A call without a number means that no potency is given here. The source made the active and inactive calls. Unless noted, calls follow the shape of the dose curve; as a rule, active = well fitted curve in the direction sought with a large enough effect in the repeat runs; inconclusive = weak or mixed curves; inactive = no such curve, though single readings can be large; an effect the other way counts as inactive or inconclusive.
Key:
[1] = Caspase-3/7 induction in HepG2 cells by small molecules, qHTS assay (AID 1346978); conditions: HepG2 caspase-3/7 activation, Caspase-Glo luminescence, 17 h; series mostly up to 92.4 µM; also: nearly all actives have a fitted effect of over 15% in size; also: potency is read from the fitted curve at half-maximal effect
Method in brief: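 Caspase-3/7 induction was measured by Caspase-Glo 3/7 luminescence (30 min, room temperature) after a 17 hr compound exposure of wild-type HepG2 cells seeded at 2,000 per well and pre-incubated 5 hr.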

[2] = Caspase-3/7 induction in CHO-K1 cells by small molecules, qHTS cell viability counter screen (AID 1346979); conditions: CellTiter-Fluor fluorescence, 17 h; series mostly up to 92.4 µM; also: nearly all actives have a fitted effect of over 35% in size; also: potency is read from the fitted curve at half-maximal effect
Method in brief: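 In the same wells as the caspase read, viability of compound-treated wild-type CHO-K1 cells was assessed using CellTiter-Fluor, added after 16hr at 37C and measured by fluorescence following 1hr further incubation.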

[3] = Caspase-3/7 induction in CHO-K1 cells by small molecules, qHTS assay (AID 1346980); conditions: CHO-K1 caspase-3/7 induction, Caspase-Glo luminescence, 17 h; series mostly up to 92.4 µM; also: nearly all actives have a fitted effect of over 15% in size; also: potency is read from the fitted curve at half-maximal effect
Method in brief: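 Luminescent Caspase-Glo 3/7 read (30min, room temperature) quantified apoptosis induction. Cells were wild-type CHO-K1, treated with compound for 17hr at 37 C and 5% CO2.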

[4] = molecular target: Acetylcholinesterase (Homo sapiens) (UniProt P22303); test: Acetylcholinesterase (AChE) small molecule antagonists: colormetric cell-based qHTS assay (AID 1347395; calls by dose curve; also: nearly all actives have a fitted effect of over 30% in size; also: potency is read from the fitted curve at half-maximal effect); conditions: SH-SY5Y cells AChE activity, colorimetric (Ellman); series mostly up to 115 µM
Method in brief: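 Endogenous AChE of human neuroblastoma SH-SY5Y cells was measured with an Ellman-type DTNB/acetylthiocholine mix. Compound pretreatment lasted 30 min at 37 C; substrate reaction ran 90 min at 37 C.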

[5] = molecular target: Acetylcholinesterase (Homo sapiens) (UniProt P22303); test: Acetylcholinesterase (AChE) small molecule antagonists: enzyme-based qHTS assay (AID 1347397; calls by dose curve; also: nearly all actives have a fitted effect of over 55% in size); conditions: Potency: AChE enzyme activity inhibition; series mostly up to 115 µM
Method in brief: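 Colorimetric DTNB readout of acetylthiocholine hydrolysis, 10 min at room temperature, after 30 min room-temperature exposure of 50 mU/mL recombinant human enzyme to compound; DMSO vehicle control.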

[6] = molecular target: Acetylcholinesterase (Homo sapiens) (UniProt P22303); test: Acetylcholinesterase (AChE) small molecule antagonists: fluorescence cell-based qHTS assay (AID 1347398; calls by dose curve; also: nearly all actives have a fitted effect of over 50% in size); conditions: SH-SY5Y cells; Potency: AChE activity; series mostly up to 115 µM
Method in brief: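 Cellular AChE activity read as thiocholine from acetylthiocholine hydrolysis, detected by Thiolite Green fluorescence at 490/520 nm after 40 min at room temperature. Compounds were pre-incubated 30 min at 37 C on adherent SH-SY5Y cells.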

[7] = molecular target: Acetylcholinesterase (Homo sapiens) (UniProt P22303); test: Acetylcholinesterase (AChE) small molecule antagonists: enzyme-based qHTS assay with human liver microsomes (AID 1347399; calls by dose curve; also: nearly all actives have a fitted effect of over 60% in size); conditions: Potency: qHTS inhibition; series mostly up to 115 µM
Method in brief: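 Recombinant human AChE (50 mU/mL in the enzyme mix) and human liver microsomes (0.25 mg/mL final) were preincubated with compound and NADPH (0.25 mg/mL final) for 30 min at 37 C. Acetylthiocholine/DTNB was then added; thiocholine was read colorimetrically after 10 min at room temperature.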

[8] = molecular target: Cytochrome P450 2D6 (Homo sapiens) (UniProt P10635); test: Cytochrome P450 Family 2 Subfamily D Member 6 (CYP2D6) small molecule antagonists: luciferase reporter qHTS assay (AID 1671196); conditions: P450-Glo CYP2D6 enzyme assay, luciferin luminescence, 1 h; series mostly up to 115 µM; also: nearly all actives have a fitted effect of over 50% in size; also: potency is read from the fitted curve at half-maximal effect
Method in brief: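 Enzyme and proluciferin substrate were first combined with test chemical for 10 min at room temperature. Adding NADPH regeneration solution started a 1 h reaction, stopped with luciferin detection reagent and read by luminescence 20 min later.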

[9] = molecular target: Cytochrome P450 2C19 (Homo sapiens) (UniProt P33261); test: Cytochrome P450 Family 2 Subfamily C Member 19 (CYP2C19) small molecule antagonists: luciferase reporter qHTS assay (AID 1671197); conditions: P450-Glo CYP2C19 enzyme, luciferin luminescence, 1 h; series mostly up to 115 µM; also: nearly all actives have a fitted effect of over 65% in size; also: potency is read from the fitted curve at half-maximal effect
Method in brief: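 Quantitative high-throughput screen of the Tox21 library using CYP2C19 with proluciferin substrate. Reaction: NADPH regeneration, 37C, 1 h, after 10 min compound preincubation at room temperature. Readout: luminescence.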

[10] = molecular target: Cytochrome P450 2C9 (Homo sapiens) (UniProt P11712); test: Cytochrome P450 Family 2 Subfamily C Member 9 (CYP2C9) small molecule antagonists: luciferase reporter qHTS assay (AID 1671198); conditions: P450-Glo CYP2C9 enzyme assay, luciferin luminescence; series mostly up to 115 µM; also: nearly all actives have a fitted effect of over 50% in size; also: potency is read from the fitted curve at half-maximal effect
Method in brief: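 Enzyme-substrate mix preincubated with compound 10 min at room temperature; reaction started with NADPH regeneration solution, 1 h 37C. Luminescent luciferin product read after 20 min detection reagent.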

[11] = molecular target: Cytochrome P450 1A2 (Homo sapiens) (UniProt P05177); test: Cytochrome P450 Family 1 Subfamily A Member 2 (CYP1A2) small molecule antagonists: luciferase reporter qHTS assay (AID 1671199); conditions: P450-Glo CYP1A2 enzyme, luciferin luminescence, 1 h; series mostly up to 115 µM; also: nearly all actives have a fitted effect of over 50% in size; also: potency is read from the fitted curve at half-maximal effect
Method in brief: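 Compounds were incubated with CYP1A2 and a luminogenic proluciferin substrate for 10 min at room temperature before the reaction was started with NADPH regeneration solution. After 1 h, detection reagent was added and light output, proportional to CYP activity, was recorded.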

[12] = molecular target: Voltage-gated inwardly rectifying potassium channel KCNH2 (Homo sapiens) (UniProt Q12809); test: Human Ether-a-go-go-Related Gene (hERG) channel small molecule antagonists: fluorescence cell-based qHTS assay (AID 1671200); conditions: hERG-U2OS cells, FluxOR thallium flux fluorescence; series mostly up to 76.8 µM; also: nearly all actives have a fitted effect of over 50% in size; also: potency is read from the fitted curve at half-maximal effect
Method in brief: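 Quantitative HTS in hERG-U2OS cells: thallium entry through the channel reports activity, read as continuous 480/540 nm fluorescence over 2 min after stimulus addition.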

[13] = molecular target: Cytochrome P450 3A4 (Homo sapiens) (UniProt P08684); test: Cytochrome P450 Family 3 Subfamily A Member 4 (CYP3A4) small molecule antagonists: luciferase reporter qHTS assay (AID 1671201); conditions: P450-Glo CYP3A4 enzyme, luciferin luminescence, 1 h; series mostly up to 115 µM; also: nearly all actives have a fitted effect of over 50% in size; also: potency is read from the fitted curve at half-maximal effect
Method in brief: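 Inhibition of CYP3A4 is measured as loss of light: the enzyme converts a proluciferin substrate to luciferin, detected luminescently. Reaction ran 1 h at room temperature with NADPH regeneration after a 10 min compound preincubation.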

[14] = Caspase-3/7 induction in HepG2 cells by small molecules, qHTS cell viability counter screen (AID 1346981); conditions: CellTiter-Fluor fluorescence, 17 h; series mostly up to 92.4 µM; also: nearly all actives have a fitted effect of over 30% in size; also: potency is read from the fitted curve at half-maximal effect
Method in brief: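 Cell viability is measured as a cytotoxicity counter screen alongside the Caspase-Glo 3/7 readout in identical wells. Wild-type HepG2 cells are treated with test compounds for 16 hr at 37 C before CellTiter-Fluor addition and a 1-hr incubation.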

[15] = molecular target: Nuclear receptor subfamily 1 group I member 2 (Homo sapiens) (UniProt O75469); test: Human pregnane X receptor (PXR) small molecule agonists, qHTS assay (AID 1346982); conditions: PXR-Luc HepG2, CYP3A4 luciferase reporter, 24 h; series mostly up to 92.4 µM; also: nearly all actives have a fitted effect of over 35% in size; also: potency is read from the fitted curve at half-maximal effect
Method in brief: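 Cells: HepG2 stably carrying PXR-Luc. Medium held 5% charcoal-stripped FBS. Compounds in DMSO added after 5 hr plating, incubated 24 hr, then luminescence quantified with ONE-Glo.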

[16] = Human pregnane X receptor (PXR) small molecule agonists, qHTS cell viability counter screen (AID 1346977); conditions: PXR-Luc HepG2 viability, CellTiter-Fluor, 24 h; series mostly up to 92.4 µM; also: nearly all actives have a fitted effect of over 50% in size
Method in brief: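 Measures live-cell protease fluorescence (CellTiter-Fluor) in PXR-Luc HepG2 cells treated 24hr with compounds at 37C. Cells had 5hr to attach before pin transfer of DMSO solutions.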

Acetylcholinesterase (Homo sapiens), sequence (P22303 whole entry, looked up): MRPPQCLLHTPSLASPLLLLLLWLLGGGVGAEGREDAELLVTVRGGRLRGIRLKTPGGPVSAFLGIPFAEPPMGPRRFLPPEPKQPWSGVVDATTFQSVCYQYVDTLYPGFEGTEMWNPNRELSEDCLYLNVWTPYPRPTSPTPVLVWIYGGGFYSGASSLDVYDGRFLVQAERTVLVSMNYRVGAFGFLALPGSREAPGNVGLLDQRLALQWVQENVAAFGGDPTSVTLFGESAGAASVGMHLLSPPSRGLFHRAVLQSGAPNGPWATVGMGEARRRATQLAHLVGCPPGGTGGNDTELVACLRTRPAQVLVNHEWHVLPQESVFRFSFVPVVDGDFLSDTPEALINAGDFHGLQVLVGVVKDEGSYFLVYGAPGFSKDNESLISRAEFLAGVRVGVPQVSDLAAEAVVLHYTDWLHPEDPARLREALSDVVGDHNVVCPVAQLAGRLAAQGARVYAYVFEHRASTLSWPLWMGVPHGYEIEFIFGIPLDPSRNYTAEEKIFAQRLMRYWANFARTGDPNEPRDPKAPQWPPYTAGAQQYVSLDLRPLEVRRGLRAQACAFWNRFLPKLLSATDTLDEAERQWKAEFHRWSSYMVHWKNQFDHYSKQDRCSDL
Nuclear receptor subfamily 1 group I member 2 (Homo sapiens), sequence (O75469 whole entry, looked up): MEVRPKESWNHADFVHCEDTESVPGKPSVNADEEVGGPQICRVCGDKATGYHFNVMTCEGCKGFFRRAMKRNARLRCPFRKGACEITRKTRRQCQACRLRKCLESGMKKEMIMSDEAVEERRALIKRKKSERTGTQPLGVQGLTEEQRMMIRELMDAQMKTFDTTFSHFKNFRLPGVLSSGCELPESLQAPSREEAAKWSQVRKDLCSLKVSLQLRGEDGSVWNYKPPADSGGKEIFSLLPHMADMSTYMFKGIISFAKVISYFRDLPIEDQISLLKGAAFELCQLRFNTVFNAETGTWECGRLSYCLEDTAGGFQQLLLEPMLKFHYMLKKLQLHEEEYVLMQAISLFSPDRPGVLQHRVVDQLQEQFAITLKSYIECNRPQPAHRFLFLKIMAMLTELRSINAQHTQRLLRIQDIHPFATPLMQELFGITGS
Cytochrome P450 2C19 (Homo sapiens), sequence (P33261 whole entry, looked up): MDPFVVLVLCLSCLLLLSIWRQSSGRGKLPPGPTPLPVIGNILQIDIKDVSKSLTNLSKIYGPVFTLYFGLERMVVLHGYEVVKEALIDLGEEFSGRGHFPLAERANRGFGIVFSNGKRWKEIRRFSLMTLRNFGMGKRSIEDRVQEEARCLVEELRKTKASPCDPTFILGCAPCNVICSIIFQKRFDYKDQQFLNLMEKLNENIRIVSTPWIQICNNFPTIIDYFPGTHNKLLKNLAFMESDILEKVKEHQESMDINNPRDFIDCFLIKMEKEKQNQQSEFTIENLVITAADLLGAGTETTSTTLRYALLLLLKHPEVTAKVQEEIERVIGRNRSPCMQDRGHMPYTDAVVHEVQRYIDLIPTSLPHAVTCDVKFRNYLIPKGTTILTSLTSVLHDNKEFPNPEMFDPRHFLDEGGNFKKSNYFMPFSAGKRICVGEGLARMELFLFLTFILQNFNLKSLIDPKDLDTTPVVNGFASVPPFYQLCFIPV
Cytochrome P450 3A4 (Homo sapiens), sequence (P08684 whole entry, looked up): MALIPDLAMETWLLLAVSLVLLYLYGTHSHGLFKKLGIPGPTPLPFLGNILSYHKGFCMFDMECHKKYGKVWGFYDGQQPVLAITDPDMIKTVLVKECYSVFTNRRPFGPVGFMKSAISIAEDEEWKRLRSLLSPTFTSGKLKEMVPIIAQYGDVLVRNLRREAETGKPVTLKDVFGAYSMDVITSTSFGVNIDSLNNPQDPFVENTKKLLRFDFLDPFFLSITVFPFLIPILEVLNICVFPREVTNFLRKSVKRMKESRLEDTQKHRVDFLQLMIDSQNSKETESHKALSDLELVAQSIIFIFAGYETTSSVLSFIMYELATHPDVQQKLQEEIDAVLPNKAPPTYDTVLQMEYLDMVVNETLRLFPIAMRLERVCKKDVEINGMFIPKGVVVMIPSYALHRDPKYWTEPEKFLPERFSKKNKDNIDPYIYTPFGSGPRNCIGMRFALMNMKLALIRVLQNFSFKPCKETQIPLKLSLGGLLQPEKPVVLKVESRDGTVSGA
Cytochrome P450 2D6 (Homo sapiens), sequence (P10635 whole entry, looked up): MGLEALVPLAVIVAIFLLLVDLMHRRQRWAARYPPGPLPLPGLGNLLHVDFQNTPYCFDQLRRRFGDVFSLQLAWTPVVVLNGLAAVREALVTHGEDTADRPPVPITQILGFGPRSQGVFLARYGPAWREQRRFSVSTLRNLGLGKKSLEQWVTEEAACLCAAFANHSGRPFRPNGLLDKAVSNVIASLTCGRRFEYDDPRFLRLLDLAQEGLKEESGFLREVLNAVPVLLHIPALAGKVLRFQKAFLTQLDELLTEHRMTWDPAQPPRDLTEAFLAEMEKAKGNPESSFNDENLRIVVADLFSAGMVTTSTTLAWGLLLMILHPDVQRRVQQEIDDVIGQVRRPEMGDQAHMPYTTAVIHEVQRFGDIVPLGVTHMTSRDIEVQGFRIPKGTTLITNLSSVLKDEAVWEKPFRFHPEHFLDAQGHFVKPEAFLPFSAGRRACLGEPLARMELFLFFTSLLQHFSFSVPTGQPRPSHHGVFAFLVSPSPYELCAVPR
Voltage-gated inwardly rectifying potassium channel KCNH2 (Homo sapiens), sequence (Q12809 whole entry, looked up): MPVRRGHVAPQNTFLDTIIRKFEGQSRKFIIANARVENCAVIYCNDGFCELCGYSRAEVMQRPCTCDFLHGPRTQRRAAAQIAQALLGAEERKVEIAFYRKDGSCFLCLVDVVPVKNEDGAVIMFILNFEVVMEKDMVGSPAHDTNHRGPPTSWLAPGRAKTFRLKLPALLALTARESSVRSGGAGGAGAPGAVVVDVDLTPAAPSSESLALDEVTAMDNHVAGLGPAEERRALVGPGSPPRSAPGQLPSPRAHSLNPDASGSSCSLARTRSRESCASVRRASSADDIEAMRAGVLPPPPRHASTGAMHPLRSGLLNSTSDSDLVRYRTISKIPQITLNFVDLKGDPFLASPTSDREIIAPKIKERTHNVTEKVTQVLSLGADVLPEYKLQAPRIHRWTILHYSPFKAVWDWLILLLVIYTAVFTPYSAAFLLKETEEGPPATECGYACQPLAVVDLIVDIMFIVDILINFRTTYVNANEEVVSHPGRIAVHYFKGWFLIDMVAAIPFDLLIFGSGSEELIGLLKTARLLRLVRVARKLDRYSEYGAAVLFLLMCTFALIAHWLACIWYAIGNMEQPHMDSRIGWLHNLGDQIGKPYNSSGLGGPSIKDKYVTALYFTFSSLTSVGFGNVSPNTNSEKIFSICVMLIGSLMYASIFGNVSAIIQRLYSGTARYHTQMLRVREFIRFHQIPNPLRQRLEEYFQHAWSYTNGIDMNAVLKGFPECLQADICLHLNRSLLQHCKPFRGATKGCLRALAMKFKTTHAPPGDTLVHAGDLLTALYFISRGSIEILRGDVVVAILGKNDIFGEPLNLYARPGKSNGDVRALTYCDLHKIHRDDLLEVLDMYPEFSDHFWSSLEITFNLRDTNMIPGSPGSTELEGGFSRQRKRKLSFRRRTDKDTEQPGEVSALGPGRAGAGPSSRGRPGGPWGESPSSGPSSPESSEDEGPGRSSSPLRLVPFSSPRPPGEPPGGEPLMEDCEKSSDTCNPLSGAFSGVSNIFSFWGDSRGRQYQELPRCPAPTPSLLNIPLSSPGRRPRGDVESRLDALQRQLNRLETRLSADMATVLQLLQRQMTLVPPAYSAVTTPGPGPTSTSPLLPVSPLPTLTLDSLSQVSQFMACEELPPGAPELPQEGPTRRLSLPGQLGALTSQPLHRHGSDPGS
Cytochrome P450 2C9 (Homo sapiens), sequence (P11712 whole entry, looked up): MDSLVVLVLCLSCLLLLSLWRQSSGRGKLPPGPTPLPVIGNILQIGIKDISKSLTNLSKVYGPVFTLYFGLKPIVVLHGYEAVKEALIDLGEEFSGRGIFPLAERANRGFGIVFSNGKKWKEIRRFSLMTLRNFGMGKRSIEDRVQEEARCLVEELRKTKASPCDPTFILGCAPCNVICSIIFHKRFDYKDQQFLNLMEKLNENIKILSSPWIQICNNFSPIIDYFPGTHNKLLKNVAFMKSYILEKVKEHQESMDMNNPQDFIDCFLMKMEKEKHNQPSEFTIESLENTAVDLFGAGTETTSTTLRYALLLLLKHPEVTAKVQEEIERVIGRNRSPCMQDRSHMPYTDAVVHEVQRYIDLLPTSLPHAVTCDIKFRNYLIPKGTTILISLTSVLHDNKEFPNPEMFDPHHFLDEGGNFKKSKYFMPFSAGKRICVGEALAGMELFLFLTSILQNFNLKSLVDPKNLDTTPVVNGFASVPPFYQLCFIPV
Cytochrome P450 1A2 (Homo sapiens), sequence (P05177 whole entry, looked up): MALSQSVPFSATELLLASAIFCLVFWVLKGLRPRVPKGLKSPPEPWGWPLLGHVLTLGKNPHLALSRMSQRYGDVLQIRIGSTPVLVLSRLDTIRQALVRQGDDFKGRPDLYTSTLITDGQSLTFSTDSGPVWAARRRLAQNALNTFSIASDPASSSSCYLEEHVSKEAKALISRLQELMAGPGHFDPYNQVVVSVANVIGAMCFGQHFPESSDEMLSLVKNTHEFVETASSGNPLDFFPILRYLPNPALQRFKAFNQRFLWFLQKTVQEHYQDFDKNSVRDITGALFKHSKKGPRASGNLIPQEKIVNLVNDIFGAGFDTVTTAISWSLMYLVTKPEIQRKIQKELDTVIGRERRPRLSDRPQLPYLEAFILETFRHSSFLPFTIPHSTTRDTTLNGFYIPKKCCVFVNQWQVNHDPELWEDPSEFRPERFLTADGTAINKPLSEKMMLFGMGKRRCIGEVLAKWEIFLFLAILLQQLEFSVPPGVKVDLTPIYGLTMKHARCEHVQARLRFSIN

| SMILES | Potency [1] | Potency [2] | Potency [3] | Potency [4] | Potency [5] | Potency [6] | Potency [7] | Potency [8] | Potency [9] | Potency [10] | Potency [11] | Potency [12] | Potency [13] | Potency [14] | Potency [15] | Potency [16] |
| --- | --- | --- | --- | --- | --- | --- | --- | --- | --- | --- | --- | --- | --- | --- | --- | --- |
| CO/N=C(/C(=O)OC)c1ccccc1COc1ccccc1C | inactive | 2.73 µM (active) | inactive | inactive | inactive | inactive | inactive | inactive | 0.633 µM (active) | 28.3 µM (active) | 20 µM (active) | inactive | inactive |  |  |  |
| CN1[C@@H]2CC[C@H]1CC(OC(=O)c1cc(Cl)cc(Cl)c1)C2 (stereo partly specified) | inactive | inactive | inactive |  | inactive | inactive | inactive | 0.055 µM (active) | inactive | inactive |  | 7.56 µM (active) | inactive | inactive | inactive |  |
| CC1(C)CCC(Cc2ccc(Cl)cc2)C1(O)Cn1cncn1 (stereo unspecified) | inactive | 68.6 µM (active) |  | inactive | inactive | inactive | inactive | 35.6 µM (active) | 0.126 µM (active) | 0.178 µM (active) | 39.9 µM (active) |  | 0.0317 µM (active) |  |  |  |
| CCCCC(O)(Cn1cncn1)c1ccc(Cl)cc1Cl (stereo unspecified) |  |  | inactive | inactive | inactive | inactive | inactive | 31.7 µM (active) | 0.252 µM (active) | 0.71 µM (active) | 35.6 µM (active) | inactive |  |  | 24.3 µM (active) |  |
| O=C(OC1CCCCC1)c1ccccc1C(=O)OC1CCCCC1 | inactive |  | inactive | inactive | inactive |  | inactive | inactive | 33.4 µM (active) | 26.5 µM (active) | 37.5 µM (active) |  | 11.9 µM (active) |  | 5.74 µM (active) |  |
| O=S(=O)(O)C(F)(F)C(F)(F)C(F)(F)C(F)(F)F | inactive | 54.5 µM (active) | inactive | inactive |  | inactive | inactive | 59.8 µM (active) | 33.6 µM (active) | 17.9 µM (active) |  | inactive |  |  |  |  |
| CC(=O)c1cc2c(cc1C)C(C)(C)C(C)CC2(C)C (stereo unspecified) |  |  |  |  | inactive | inactive | inactive | inactive |  | 35.6 µM (active) |  | 13.8 µM (active) |  | inactive |  | inactive |
| CCC(C)(NC(=O)c1cc(Cl)c(C)c(Cl)c1)C(=O)CCl (stereo unspecified) | 61.5 µM (active) | 24.5 µM (active) | 21.8 µM (active) | inactive |  |  | inactive | 35.8 µM (active) | 25.3 µM (active) | 35.8 µM (active) | 2.26 µM (active) | 43.9 µM (active) | 6.37 µM (active) |  |  |  |
| CC1CC(CC2CCC(N)C(C)C2)CCC1N (stereo unspecified) | inactive | inactive | inactive | inactive | inactive | inactive | inactive | 12.8 µM (active) | inactive | inactive | 32.2 µM (active) | inactive | 2.87 µM (active) | inactive | inactive |  |
| CCOC(=O)[C@]1(c2ccccc2)Oc2ccccc2[C@@H]1N | inactive |  | inactive | 79.6 µM (active) |  |  | inactive | 0.2 µM (active) | 35.6 µM (active) |  | 63.3 µM (active) | 3.09 µM (active) |  | inactive |  |  |
| CCCC(Cn1cncn1)c1ccc(Cl)cc1Cl (stereo unspecified) | inactive |  | inactive | inactive | inactive |  | inactive | 31.7 µM (active) | 0.142 µM (active) | 5.64 µM (active) | 22.4 µM (active) | inactive | inactive |  | 24.3 µM (active) |  |
| O=[N+]([O-])c1cc(C(F)(F)F)cc([N+](=O)[O-])c1Cl | inactive | 68.9 µM (active) | inactive | inactive |  | inactive | inactive | 17.9 µM (active) | 40.1 µM (active) | 17.9 µM (active) |  | inactive | inactive | 61.4 µM (active) |  |  |
| Clc1ccc(C2(Cn3cncn3)CC(Br)CO2)c(Cl)c1 (stereo unspecified) | inactive |  | inactive | inactive | inactive |  | inactive | 31.5 µM (active) | 0.177 µM (active) | 5 µM (active) | 31.5 µM (active) |  |  |  | 24.2 µM (active) |  |
| O=C(O)C1(c2ccc3c(c2)OC[C@H](Cc2ccc(-c4ccccc4)cc2)[C@H]3O)CCCC1 | inactive |  | inactive |  | inactive | inactive | inactive | inactive |  | 71 µM (active) | inactive | inactive | inactive | inactive |  |  |
| O=S1OC[C@@H]2[C@H](CO1)[C@]1(Cl)C(Cl)=C(Cl)[C@@]2(Cl)C1(Cl)Cl (stereo partly specified) | inactive |  |  |  |  |  |  |  | 7.96 µM (active) | 39.9 µM (active) | 35.6 µM (active) |  | inactive | inactive | 30.6 µM (active) |  |
| Nc1ccc([N+](=O)[O-])cc1[N+](=O)[O-] | inactive | 47.3 µM (active) | inactive | inactive |  | inactive | inactive |  | inactive | inactive | 6.92 µM (active) | inactive |  | 47.3 µM (active) | inactive |  |

— PubChem BioAssay (Tox21)
